Test results published in PubChem BioAssay (Tox21).
Inconclusive results are not listed. The source made the active and inactive calls. Unless noted, calls follow the shape of the full dose curve.

How the values were obtained:
[1] = qHTS assay to identify small molecule antagonists of the vitamin D receptor (VDR) signaling pathway - cell viability counter screen (AID 743225; active = well fitted curve in the direction sought with a large enough effect in the repeat runs; an effect the other way counts as inactive or inconclusive; also: nearly all actives have a fitted effect of over 50% in size)
Procedure, shortened: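 Cytotoxicity toward the VDR-bla HEK 293T line was scored by ATP-based CellTiter-Glo luminescence, read in the wells already used for the beta-lactamase readout after 16 h compound treatment under 3 nM 1-alpha,25-dihydroxyvitamin D3 stimulation.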

[2] = qHTS assay to identify small molecule agonists of the NFkB signaling pathway (AID 1159509; active = well fitted curve in the direction sought with a large enough effect in the signal ratio in the repeat runs, not every such curve was filed as active; the % refers to the signal ratio; also: series mostly up to about 61 µM)
Procedure, shortened: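 After overnight attachment, reporter cells received test compounds, DMSO or positive controls and were incubated 5 hr at 37 C. FRET substrate was then added for 1.5 hr at room temperature before dual-emission fluorescence reading.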

[3] = qHTS assay to identify small molecule agonists of the NFkB signaling pathway - cell viability counter screen (AID 1159515); also: series mostly up to about 61 µM; nearly all actives have a fitted effect of over 55% in size
Procedure, shortened: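 Viability in NFkB-bla ME-180 cells was measured by CellTiter-Glo luminescence, 30 min room temperature, in wells already treated 5 hr with compounds and read for reporter FRET.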

[4] = qHTS assay to identify small molecule agonists of the endoplasmic reticulum stress response signaling pathway (AID 1159516; active = well fitted activation curve with a large enough effect in the signal ratio in the repeat runs, not every such curve was filed as active; the % refers to the signal ratio)
Procedure, shortened: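 ER stress element reporter (bla) in HeLa. 1,500 cells/well, overnight attachment; 5 hr compound; 2 hr RT substrate; dual-emission fluorescence.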

[5] = qHTS assay to identify small molecule agonists of the endoplasmic reticulum stress response signaling pathway - cell viability counter screen (AID 1159517);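 also: HeLa cells carrying an ER stress response element beta-lactamase reporter; series mostly up to about 61 µM; nearly all actives have a fitted effect of over 50% in size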
Procedure, shortened: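 Counter-screen wells were identical to the reporter wells. Cells were plated at 1,500 per well and dosed for 5 hr, then read for luminescence 30 min after CellTiter-Glo addition.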

[6] = qHTS assay to identify small molecule antagonists of the retinoid-related orphan receptor gamma (ROR-gamma) signaling pathway - cell viability counter screen (AID 1159520; active = well fitted curve in the direction sought with a large enough effect in the repeat runs; an effect the other way counts as inactive or inconclusive; also: nearly all actives have a fitted effect of over 50% in size)
Procedure, shortened: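 Tet-on ROR gamma CHO cells were given compounds for 2 hr, then doxycycline hyclate at 1 uM final, and incubated 16 hr at 37 C. Viability was measured as ATP content by CellTiter-Glo luminescence.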

[7] = target: Nuclear receptor ROR-gamma (Homo sapiens) (UniProt P51449); assay: qHTS assay to identify small molecule antagonists of the retinoid-related orphan receptor gamma (ROR-gamma) signaling pathway (AID 1159521; active = well fitted curve in the direction sought with a large enough effect in the repeat runs; an effect the other way counts as inactive or inconclusive;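 also: CHO cells with doxycycline inducible ROR-gamma driving an RORE luciferase reporter; top concentration of the series differs between compounds; nearly all actives have a fitted effect of over 50% in size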)
Procedure, shortened: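 Readout: ONE-Glo luciferase luminescence, 30 min at room temperature. System: Tet-on RORγ CHO, RORE-LUC. Sequence: compound 2 h, doxycycline 1 uM final, 16 h at 37 C.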

[8] = qHTS assay to identify small molecule agonists of the AP-1 signaling pathway - cell viability counter screen (AID 1159525); also: nearly all actives have a fitted effect of over 55% in size
Procedure, shortened: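 AP-1-bla ME-180 cells in Opti-MEM with 0.5% dialyzed FBS, compound exposure 5 h at 37 C in 15-point titration. Viability read in the same wells as ATP content by CellTiter-Glo luminescence, normalised to tetra-n-octylammonium bromide and DMSO controls.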

[9] = qHTS assay to identify small molecule agonists of the AP-1 signaling pathway (AID 1159526)
[10] = target: Retinoic acid receptor RXR-alpha (Homo sapiens) (UniProt P19793); assay: qHTS assay to identify small molecule agonists of the RXR signaling pathway (AID 1159527); also: nearly all actives have a fitted effect of over 35% in size
Procedure, shortened: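 Reporter activation is measured as beta-lactamase activity via FRET substrate cleavage (emission 460/530 nm) in HEK 293T cells expressing an RXR-alpha-driven bla construct, following 16 hr compound exposure at 37 C.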

Measured: Potency

Chain of Retinoic acid receptor RXR-alpha (Homo sapiens) (P19793 whole entry, looked up): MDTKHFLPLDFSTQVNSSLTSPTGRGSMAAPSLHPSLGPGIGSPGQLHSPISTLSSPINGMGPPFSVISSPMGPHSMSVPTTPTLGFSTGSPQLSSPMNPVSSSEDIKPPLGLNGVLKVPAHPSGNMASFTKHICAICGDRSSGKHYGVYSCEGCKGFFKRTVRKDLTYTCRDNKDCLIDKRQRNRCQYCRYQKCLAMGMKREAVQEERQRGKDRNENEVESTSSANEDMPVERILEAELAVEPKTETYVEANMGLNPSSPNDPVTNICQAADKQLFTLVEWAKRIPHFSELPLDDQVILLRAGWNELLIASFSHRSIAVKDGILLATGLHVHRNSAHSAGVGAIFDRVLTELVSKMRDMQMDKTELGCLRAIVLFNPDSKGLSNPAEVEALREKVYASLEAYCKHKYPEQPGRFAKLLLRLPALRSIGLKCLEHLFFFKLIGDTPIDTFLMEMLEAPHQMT

C=Cc1ccc(C(C)(C)C)cc1
inactive: all assays above

CCCCCCCCCCCCCCCCCC#N
inactive: all assays above

CCOc1ccccc1OCC1CNCCO1 (stereo not drawn)
inactive: all assays above

CCCc1ccc(O)cc1
inactive: all assays above

C=C(C)[C@@H]1CC=C(C)CC1
not listed: [2] | [7]
inactive: all other assays above
